Experimental findings from PubChem BioAssay (Tox21) are described below.

Test [1] can be described thus: qHTS assay to identify small molecule agonists of the vitamin D receptor (VDR) signaling pathway - cell viability counter screen (AID 743224). Note: nearly all actives have a fitted effect of over 50% in size. Particulars: VDR-bla HEK293T viability, CellTiter-Glo luminescence, 16 h; series mostly up to 62.6 µM. The essentials:
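Cells: VDR-bla, 2,000/well, settled 4 h. Treatment: compounds in DMSO, 16 h, 37C/5% CO2. Readout: CellTiter-Glo luminescence after 30 min RT.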
(In general: Quantitative high-throughput screening tests each substance at several concentrations.)

A short description of test [2]: qHTS assay to identify small molecule antagonists of the vitamin D receptor (VDR) signaling pathway - cell viability counter screen (AID 743225). Note: nearly all actives have a fitted effect of over 50% in size. The following applies: VDR-bla HEK293T viability, CellTiter-Glo luminescence, 16 h; series mostly up to 61 µM. The essentials: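 Parallel cytotoxicity test: VDR-UAS-bla HEK 293T, 3 nM (final) 1-alpha,25-dihydroxyvitamin D3 with test compound, 16 h, 37C. Endpoint is CellTiter-Glo luminescence in the same wells.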

The nature of test [3]: qHTS assay to identify small molecule agonists of the NFkB signaling pathway (AID 1159509; active = well fitted curve in the direction sought with a large enough effect in the signal ratio in the repeat runs, not every such curve was filed as active; the % refers to the signal ratio). The following applies: NFkB-bla ME-180 cells, beta-lactamase FRET ratio, 5 h; series mostly up to 61 µM. The essentials: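 Pathway activation was measured in ME-180 cells stably expressing beta-lactamase under NF-kB response element control. Substrate cleavage was read as the 460/530 nm emission shift after 5 hr compound incubation.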

Test [4] can be described thus: qHTS assay to identify small molecule agonists of the NFkB signaling pathway - cell viability counter screen (AID 1159515; calls by dose curve; note: nearly all actives have a fitted effect of over 55% in size). Particulars: NFkB-bla ME-180 viability, CellTiter-Glo luminescence, 5 h; series mostly up to 61 µM. Put shortly: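 Cells are seeded (2,000 NFkB-bla ME-180 per well), rested overnight, and dosed with DMSO-dissolved compounds for 5 hr at 37 C. Viability is then read by CellTiter-Glo luminescence after 30 min at room temperature.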

The nature of test [5]: qHTS assay to identify small molecule agonists of the endoplasmic reticulum stress response signaling pathway (AID 1159516; active = well fitted activation curve with a large enough effect in the signal ratio in the repeat runs, not every such curve was filed as active; the % refers to the signal ratio). Particulars: ESRE-bla HeLa, ER stress beta-lactamase reporter, 5 h; series mostly up to 61 µM. Put shortly:
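Cells are seeded at 1,500 per well and incubated overnight. Compounds in DMSO are added for 5 hr at 37 C, then beta-lactamase FRET substrate for 2 hr at room temperature, and fluorescence at 460 and 530 nm is measured.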

A short description of test [6]: qHTS assay to identify small molecule agonists of the endoplasmic reticulum stress response signaling pathway - cell viability counter screen (AID 1159517; calls by dose curve;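 note: HeLa cells carrying an ER stress response element beta-lactamase reporter; nearly all actives have a fitted effect of over 50% in size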). The following applies: ESRE-bla HeLa viability, CellTiter-Glo luminescence, 5 h; series mostly up to 61 µM. The essentials: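 In parallel with the ESRE reporter read, cytotoxicity was scored by CellTiter-Glo luminescence (30 min, room temperature) on HeLa ESRE-bla cells dosed for 5 hr.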

A short description of test [7]: qHTS assay to identify small molecule antagonists of the retinoid-related orphan receptor gamma (ROR-gamma) signaling pathway - cell viability counter screen (AID 1159520). Note: nearly all actives have a fitted effect of over 50% in size. The following applies: Tet-on RORgamma CHO cells viability, ATP luminescence, 16 h; series mostly up to 92.4 µM. Put shortly:
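Tet-on ROR gamma CHO cells were given compounds for 2 hr, then doxycycline hyclate at 1 uM final, and incubated 16 hr at 37 C. Viability was measured as ATP content by CellTiter-Glo luminescence.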

Test [8] concerns the target Nuclear receptor ROR-gamma (Homo sapiens) (UniProt P51449). Kind of test: qHTS assay to identify small molecule antagonists of the retinoid-related orphan receptor gamma (ROR-gamma) signaling pathway (AID 1159521). The following applies: Tet-on RORgamma CHO cells, RORE-luciferase, 16 h; series mostly up to 92.4 µM. Put shortly:
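Decreased RORE-driven luciferase luminescence indicates antagonism. Tet-on RORγ CHO cells received compound, then 1 uM final doxycycline 2 h later; signal read after 16 h incubation.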

Test [9] is described as follows: qHTS assay to identify small molecule agonists of the AP-1 signaling pathway - cell viability counter screen (AID 1159525; calls by dose curve; note: nearly all actives have a fitted effect of over 55% in size). Particulars: ME-180 AP-1-bla cells viability, ATP luminescence, 5 h; series mostly up to 76.8 µM. Put shortly:
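Same-well cytotoxicity counter screen of the Tox21 10K library in ME-180 cells. The readout is ATP-dependent luminescence after 5 h compound treatment. Data are normalised to DMSO and tetra n-octyl ammonium bromide controls.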

Test [10] is described as follows: qHTS assay to identify small molecule agonists of the AP-1 signaling pathway (AID 1159526; calls by dose curve). Particulars: ME-180 (cervical carcinoma) AP-1-bla reporter, beta-lactamase FRET ratio, 5 h; series mostly up to 76.8 µM.
Test [11] concerns the target Retinoic acid receptor RXR-alpha (Homo sapiens) (UniProt P19793). The test is described as follows: qHTS assay to identify small molecule agonists of the RXR signaling pathway (AID 1159527; calls by dose curve; note: nearly all actives have a fitted effect of over 35% in size). The following applies: HEK293T RXRa-UAS-bla, beta-lactamase ratio, 16 h; series mostly up to 76.8 µM. Put shortly: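 16 hr incubation of compound-treated RXR-alpha-UAS-bla HEK 293T cells (2% charcoal-stripped FBS, 37 C) preceded a 2 hr room-temperature LiveBLAzer FRET substrate step and blue/green fluorescence measurement.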

Test [12] is described as follows: qHTS assay to identify small molecule agonists of the RXR signaling pathway - cell viability counter screen (AID 1159529). Note: nearly all actives have a fitted effect of over 50% in size. Particulars: RXR-alpha-bla HEK293T viability, CellTiter-Glo, 16 h; series mostly up to 76.8 µM. Put shortly:
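In this parallel viability measure, GeneBLAzer RXR-alpha HEK 293T cells (2% charcoal-stripped FBS) were given a 5 hr preincubation, treated with compounds 16 hr at 37 C, and read by CellTiter-Glo luminescence.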

Test [13] is described as follows: qHTS assay to identify small molecule antagonists of the retinoid acid receptor (RAR) signaling pathway - cell viability counter screen (AID 1159551). Note: nearly all actives have a fitted effect of over 35% in size. The following applies: C3RL4 cells viability, ATP luminescence (CellTiter-Glo), 6 h; series mostly up to 92.4 µM. Put shortly: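 Cells (C3RL4) are plated, incubated overnight, dosed with compound in DMSO, then given retinol at 1 uM final. After 6 h at 37 C, CellTiter-Glo is added and luminescence read following 30 min at room temperature.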

Test [14] in a line: qHTS assay to identify small molecule antagonists of the retinoic acid receptor (RAR) signaling pathway (AID 1159552; note: nearly all actives have a fitted effect of over 50% in size). Particulars: C3RL4 RARE luciferase reporter, retinol-stimulated, 6 h; series mostly up to 92.4 µM. Put shortly: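 C3RL4 RARE-luc cells, overnight plating; retinol 1 uM final added right after compound; 6 hr 37 C; luciferase read at 30 min RT.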
Test [15] is described as follows: qHTS assay to identify small molecule agonists of the retinoic acid receptor (RAR) signaling pathway (AID 1159553). Note: potency is the fitted concentration of half-maximal effect. The following applies: C3RL4 RARE luciferase reporter, agonist, 6 h; series mostly up to 73.3 µM. Put shortly:
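Seed C3RL4 reporter cells at 1,000 per well and incubate overnight at 37 C. Add compounds in DMSO, incubate 6 hr. Add luciferase reagent, wait 30 min at room temperature, read luminescence.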

Test [16] is described as follows: qHTS assay to identify small molecule antagonists of the estrogen related receptor (ERR) signaling pathway - cell viability counter screen (AID 1224818). Particulars: ERR reporter cell line viability counter screen; series mostly up to 46.1 µM. Put shortly: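 ERR cells, 2,000/well; 6 h settle at 37 C/5% CO2; compound pin transfer (DMSO); 17.5 h at 37 C; CellTiter-Fluor, 30 min, fluorescence read.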

A short description of test [17]: qHTS assay to identify small molecule antagonists of the estrogen related receptor signaling pathway with the pleiotropic PPARgamma coactivator (PGC) cell viability counter screen (AID 1224822). The following applies: ERR/PGC reporter cell line viability counter screen; series mostly up to 46.1 µM. Put shortly:
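Multiplexed viability counter screen run in PGC/ERR cells treated with compounds for 17.5 h at 37 C; live-cell protease signal measured by CellTiter-Fluor fluorescence.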

Where “and” joins values, the source holds several entries; their conditions need not be identical. Equal entries are not always repeated. Records with an inconclusive call do not appear. Calls of active or inactive are those of the source. Unless noted, calls come from the whole dose curve; as a rule, active = well fitted curve in the direction sought with a large enough effect in the repeat runs; inconclusive = weak or mixed curves; inactive = no such curve, though single readings can be large; an effect the other way counts as inactive or inconclusive.

Retinoic acid receptor RXR-alpha (Homo sapiens), sequence (P19793 whole entry, looked up): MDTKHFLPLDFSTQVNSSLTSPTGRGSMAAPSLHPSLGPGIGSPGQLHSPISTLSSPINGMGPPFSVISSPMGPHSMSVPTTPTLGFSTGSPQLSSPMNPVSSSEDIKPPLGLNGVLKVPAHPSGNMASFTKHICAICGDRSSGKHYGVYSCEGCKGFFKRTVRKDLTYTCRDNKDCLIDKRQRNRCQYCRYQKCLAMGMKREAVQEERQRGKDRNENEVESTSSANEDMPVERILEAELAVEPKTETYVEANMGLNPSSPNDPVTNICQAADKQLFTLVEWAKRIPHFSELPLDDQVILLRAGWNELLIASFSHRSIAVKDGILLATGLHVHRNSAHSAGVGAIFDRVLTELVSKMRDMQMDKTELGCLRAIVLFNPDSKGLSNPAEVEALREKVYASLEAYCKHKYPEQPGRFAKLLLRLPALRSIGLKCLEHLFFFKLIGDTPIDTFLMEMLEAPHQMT

Turning to `NC(=O)c1ccc([N+](=O)[O-])cc1Cl`, the Potency result in [1], in test [6], in test [8], in test [10], in test [11] and in test [12] was “inactive” each time. Further, the Potency entry in [14] and in [15] was “inactive” each time. In addition, the compound was classed as inactive in test [2], in test [3], in test [4], in test [5], in test [7] and in test [9]. In addition, in [13], the outcome was inactive.

Consider `NC(=O)NO`, for which the Potency entry in [1], in [6], in test [8], in [10], in test [11] and in test [12] was “inactive” in each case. In addition, the Potency entry in test [14] and in test [15] was “inactive” each time. The compound was called inactive in test [2], in test [3], in test [4], in test [5], in test [7] and in test [9]. Also, the outcome in test [16] and in test [17] was inactive.

Turning to `CCCCC/C(C=O)=C\c1ccccc1`, the Potency result in test [1], in test [6], in test [8], in [10], in test [11] and in test [12] was “inactive” in each case. Moreover, the Potency result in test [14] and in test [15] was “inactive” each time. Further, the call in test [2], in test [3], in [4], in test [5], in [7] and in test [9] was inactive.

Turning to `Cc1c(N(C)C)c(=O)n(-c2ccccc2)n1C`, the Potency result in test [1], in [6], in [8], in test [10], in test [11] and in [12] was “inactive” in each case. Besides, the result in [2], in [3], in [4], in test [5], in [7] and in test [9] was inactive. The compound was classed as inactive in [13].

On to `CN/C(=C\[N+](=O)[O-])NCCSCc1ccc(CN(C)C)o1`, for which the Potency result in test [1], in [6], in test [8], in [10], in test [11] and in test [12] was “inactive” throughout. For the same compound, the Potency entry in [14] and in [15] was “inactive” each time. Moreover, the result in [2], in test [3], in [4], in [5], in test [7] and in test [9] was inactive. The result in test [16] and in test [17] was inactive.

Turning to `Nc1cccc(N)c1`, the Potency result in test [1], in test [6], in test [8], in [10], in test [11] and in [12] was “inactive” in each case. Further, the Potency entry in [14] and in test [15] was “inactive” in each case. Moreover, the outcome in [2], in test [3], in test [4], in test [5], in test [7] and in test [9] was inactive.

Consider `COc1ccc(C(=O)c2ccccc2)c(O)c1`, for which the Potency entry in test [1], in [6], in test [8], in test [10], in [11] and in test [12] was “inactive” each time. Besides, the Potency result in test [14] was “inactive”. Besides, the compound was called inactive in test [2], in test [3], in [4], in test [5], in [7] and in test [9]. For the same compound, the Potency in [15] was 61.1 µM (active) and 23.7 µM (active).
